The structures appear in SMILES notation. This is part of a sample that, as a whole, favours compounds with a hit. Of some 83,000 tested, about 20% had one in any assay.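 Negative percent growth values reflect cell death: -40 means 40% of the cells present at the start died, and -100 means all died.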 Unmarked numbers belong to inactive results. Activity calls are given as the source filed them. The calls were made as follows: active = growth percent below 10; inactive = the rest.

Some test systems named below: HCT-15 colon; HT29 colon; SNB-75 CNS; SNB-19 CNS; U251 CNS; PC-3 prostate; SK-MEL-5 melanoma; UACC-62 melanoma; LOX IMVI melanoma; SK-MEL-28 melanoma; SK-MEL-2 melanoma; EKVX NSCLC; SN12C renal; UO-31 renal; TK-10 renal; ACHN renal; CAKI-1 renal; A498 renal; CCRF-CEM leukemia; MOLT-4 leukemia.
Assay in all cases: NCI-60 one-dose screen, 48 h (100 = growth as untreated, 0 = no growth, -100 = all killed)
What all share (conditions): 10 µM unless noted

In the case of `Nc1ncccc1O`, the growth with HCT-15 colon is 18.7%; in the assay on HT29 colon it was 26.6%; in the assay with SNB-75 CNS it was 121%; in the assay with SNB-19 CNS, 101%; in the assay with U251 CNS it was 81.4%; with PC-3 prostate it was 133%. Moreover, the growth in the assay with SK-MEL-5 melanoma was 101%; with UACC-62 melanoma it was 89.3%; in the assay on LOX IMVI melanoma it was 75.2%; in the assay on SK-MEL-28 melanoma it was 106%; in the assay with SK-MEL-2 melanoma it was 17.3%; in the assay with EKVX NSCLC it was 120%. The growth in the assay with SN12C renal was 96.7%; with UO-31 renal it was 92.5%; with TK-10 renal, 108%; with ACHN renal, 5.59% (active); in the assay on CAKI-1 renal it was 56.6%; with A498 renal, 99.7%. The growth with CCRF-CEM leukemia is 84.6%; in the assay on MOLT-4 leukemia, 65%.

As to `COc1cc(/C=C/C(=O)N2CCN(C(=O)c3cc(OC)c(OC)c(OC)c3)CC2)ccc1OCCCOc1cc2c(cc1OC)C(=O)N1CCC[C@H]1C=N2`, the growth was 43.4% in the assay with HCT-15 colon; 13.5% with HT29 colon; -48.1% (active) in the assay on SNB-75 CNS; 13.8% with SNB-19 CNS; 7.58% (active) with U251 CNS; -43% (active) in the assay with PC-3 prostate. Moreover, the growth was 2.69% (active) in the assay with SK-MEL-5 melanoma; -90.1% (active) in the assay with UACC-62 melanoma; 1.38% (active) with LOX IMVI melanoma; -47.3% (active) in the assay on SK-MEL-28 melanoma; -42.4% (active) in the assay with SK-MEL-2 melanoma; 8% (active) in the assay on EKVX NSCLC. For the same molecule, the growth was 13.9% in the assay on SN12C renal; -12.8% (active) with UO-31 renal; 6.61% (active) with TK-10 renal; 0.236% (active) in the assay on ACHN renal; 3.12% (active) with CAKI-1 renal; -55.8% (active) in the assay on A498 renal. For the same molecule, the growth is -1.17% (active) in the assay with CCRF-CEM leukemia and 7.57% (active) in the assay on MOLT-4 leukemia.

`CN(C)CCCn1c2c(c3ccncc3c1=O)C(=O)c1ccccc1-2`: the growth in the assay on HCT-15 colon is 2.9% (active); in the assay on HT29 colon it was 2.14% (active); in the assay with SNB-75 CNS it was 21%; in the assay with SNB-19 CNS, 1.91% (active); in the assay on U251 CNS, 0.267% (active); with PC-3 prostate it was -18.5% (active). Besides, the growth in the assay with SK-MEL-5 melanoma is -94.3% (active); in the assay on UACC-62 melanoma it was -56.7% (active); in the assay on LOX IMVI melanoma it was -42.3% (active); with SK-MEL-28 melanoma, -43.1% (active); in the assay on SK-MEL-2 melanoma, -4.66% (active); in the assay on EKVX NSCLC it was 82.7%. Also, the growth in the assay on SN12C renal is 6.53% (active); in the assay with UO-31 renal, -37.4% (active); with TK-10 renal, 12.8%; with ACHN renal it was -38.4% (active); with CAKI-1 renal, 10.8%; with A498 renal, 58%. Besides, the growth in the assay on CCRF-CEM leukemia is 1.34% (active); in the assay with MOLT-4 leukemia it was -15% (active).

Take `COc1ccc2c(c1)CC[C@@H]1[C@@H]2CC[C@]2(C)c3c(cc(C#N)c4c3sc3ccccc34)C[C@@H]12`: the growth in the assay with HCT-15 colon is 104%; with HT29 colon it was 100%; in the assay on SNB-75 CNS, 86%; in the assay with SNB-19 CNS, 104%; in the assay on U251 CNS, 104%; in the assay on PC-3 prostate it was 85.5%. In addition, the growth in the assay with SK-MEL-5 melanoma is 95.9%; with UACC-62 melanoma, 99.5%; with LOX IMVI melanoma, 96.8%; in the assay on SK-MEL-28 melanoma, 110%; in the assay on SK-MEL-2 melanoma it was 109%; in the assay on EKVX NSCLC, 103%. The growth in the assay on SN12C renal is 104%; in the assay on UO-31 renal, 85%; in the assay with TK-10 renal, 107%; in the assay with ACHN renal it was 105%; with CAKI-1 renal it was 103%; in the assay on A498 renal it was 109%. Also, the figures for the growth with CCRF-CEM leukemia and with MOLT-4 leukemia were 82.3% and 92.1%, respectively.

Regarding `COc1cc2ncnc(Nc3ccc(F)c(Cl)c3)c2cc1OCC(=O)N1CCOCC1`, the growth in the assay on HCT-15 colon is 96.6%; in the assay with HT29 colon, 91.8%; with SNB-75 CNS, 102%; in the assay with SNB-19 CNS, 86%; in the assay on U251 CNS, 102%; with PC-3 prostate it was 94.3%. Also, the growth was 98.4% with SK-MEL-5 melanoma; 86.6% in the assay with UACC-62 melanoma; 97.8% with LOX IMVI melanoma; 106% in the assay with SK-MEL-28 melanoma; 87.1% in the assay with SK-MEL-2 melanoma; 63.3% in the assay on EKVX NSCLC. For the same molecule, the growth with SN12C renal is 80.3%; in the assay on UO-31 renal it was 52.4%; in the assay with TK-10 renal, 20.8%; in the assay with ACHN renal, 31.9%; in the assay on CAKI-1 renal it was 48.4%; in the assay with A498 renal it was 66.2%. The growth with CCRF-CEM leukemia was 91.6%; in the assay with MOLT-4 leukemia, 91.5%.

Consider `COC(=O)c1ccc2c(c1)c1c(C)c3cnccc3c(C)c1n2C`, for which the growth was -8.77% (active) in the assay on HCT-15 colon; -10.9% (active) in the assay on HT29 colon; 8.05% (active) with SNB-75 CNS; -1.59% (active) in the assay on SNB-19 CNS; -16.5% (active) in the assay on U251 CNS; 5.43% (active) with PC-3 prostate. For the same molecule, the growth in the assay on SK-MEL-5 melanoma is -91.3% (active); in the assay with UACC-62 melanoma, -82.3% (active); in the assay on LOX IMVI melanoma, -55% (active); in the assay with SK-MEL-28 melanoma it was -54.5% (active); in the assay on SK-MEL-2 melanoma, -56.2% (active); in the assay with EKVX NSCLC, -7.49% (active). Also, the growth is -3.93% (active) in the assay with SN12C renal; -45.7% (active) in the assay on UO-31 renal; -15.5% (active) in the assay on TK-10 renal; -27.7% (active) in the assay with ACHN renal; -10.2% (active) with CAKI-1 renal; -84.3% (active) in the assay on A498 renal. Also, the growth in the assay with CCRF-CEM leukemia was 6.83% (active); in the assay with MOLT-4 leukemia it was 2.75% (active).

Take `Nc1ccc(-c2ccncc2)cc1NC(=O)N1CCCC1`: the growth in the assay on HCT-15 colon was 100%; in the assay on HT29 colon, 72.9%; in the assay with SNB-75 CNS, 85%; in the assay with SNB-19 CNS it was 106%; in the assay with U251 CNS it was 89.8%; with PC-3 prostate, 91.2%. Further, the growth in the assay with SK-MEL-5 melanoma is 99.3%; in the assay on UACC-62 melanoma it was 91.7%; in the assay on LOX IMVI melanoma, 112%; in the assay on SK-MEL-28 melanoma, 96.1%; in the assay on SK-MEL-2 melanoma, 87.9%; in the assay with EKVX NSCLC, 104%. Further, the growth was 100% in the assay on SN12C renal; 88.7% with UO-31 renal; 85.2% in the assay with TK-10 renal; 108% in the assay with ACHN renal; 95% in the assay with CAKI-1 renal; 76.8% in the assay with A498 renal. Moreover, the growth in the assay on CCRF-CEM leukemia was 88.1%; in the assay with MOLT-4 leukemia, 87%.

For the molecule `COC(=O)c1sccc1-c1cc(O)c(C(=O)Nc2ccccc2)s1`, the growth in the assay on HCT-15 colon was 97.7%; with HT29 colon, 90%; in the assay on SNB-75 CNS, 72%; with SNB-19 CNS it was 107%; with U251 CNS it was 101%; in the assay on PC-3 prostate it was 90.4%. Moreover, the growth in the assay on SK-MEL-5 melanoma is 102%; in the assay on UACC-62 melanoma, 91.2%; in the assay on LOX IMVI melanoma, 96.6%; in the assay on SK-MEL-28 melanoma it was 110%; in the assay on SK-MEL-2 melanoma, 104%; with EKVX NSCLC it was 71.9%. Moreover, the growth with SN12C renal was 105%; with UO-31 renal it was 69.9%; in the assay on TK-10 renal it was 121%; with ACHN renal, 94%; in the assay on CAKI-1 renal, 86.4%; in the assay on A498 renal, 115%. Also, the growth was 101% in the assay on CCRF-CEM leukemia and 96.9% in the assay on MOLT-4 leukemia.

Values taken from PubChem BioAssay (NCI).
